Results on nine compounds are retold here after PubChem BioAssay (NCI).

This is part of a sample that, as a whole, favours compounds with a hit. Of some 83,000 tested, about 20% had one in any assay.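 Values shown are percent growth following 48 h exposure of cells in 96-well plates to a single concentration of compound; below 10 was considered active.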 Values without a mark were called inactive. Active and inactive are the calls of the source.

What all share (experiment): NCI-60 one-dose screen, 48 h (100 = growth as untreated, 0 = no growth, -100 = all killed)
One experiment has as its system SR leukemia. The settings on record: 10 µM unless noted.
For a further experiment, the system named is OVCAR-8 ovarian. As to conditions: 10 µM unless noted.
The test system of a further experiment is OVCAR-5 ovarian. The settings on record: 10 µM unless noted.
The next experiment relates to OVCAR-4 ovarian. The settings on record: 10 µM unless noted.
A further experiment concerns IGROV1 ovarian. As to conditions: 10 µM unless noted.
The next experiment has as its system OVCAR-3 ovarian. As to conditions: 10 µM unless noted.
The subject of the next experiment is HS 578T breast. The settings on record: 10 µM unless noted.
The test system of the next experiment is NCI/ADR-RES ovarian. The settings on record: 10 µM unless noted.
The next experiment relates to BT-549 breast. As to conditions: 10 µM unless noted.
In a further experiment the test system is MDA-MB-435 melanoma. The settings on record: 10 µM unless noted.
In the next experiment the test system is SW-620 colon. As to conditions: 10 µM unless noted.
In a further experiment the test system is MCF7 breast. The settings on record: 10 µM unless noted.
A further experiment concerns HCT-116 colon. The settings on record: 10 µM unless noted.
A further experiment has as its system HCC-2998 colon. The settings on record: 10 µM unless noted.
The subject of the next experiment is KM12 colon. As to conditions: 10 µM unless noted.
Another experiment deals with RPMI-8226 leukemia. The settings on record: 10 µM.
For the next experiment, the system named is SK-OV-3 ovarian. The settings on record: 10 µM.
The test system of another experiment is T-47D breast. As to conditions: 10 µM.

Regarding `CCOC(=O)n1cc(C2=C(c3cn(C)c4ccccc34)COC2=O)c2ccccc21`, the growth is 14% in the experiment with SR leukemia; 16.5% in the experiment on OVCAR-8 ovarian; 29.9% in the experiment with OVCAR-5 ovarian; 28.8% with OVCAR-4 ovarian; 14.7% in the experiment with IGROV1 ovarian; -29.8% (active) with OVCAR-3 ovarian. In addition, the growth with HS 578T breast is 9.62% (active); with NCI/ADR-RES ovarian, 2.15% (active); in the experiment on BT-549 breast, 26.8%; in the experiment on MDA-MB-435 melanoma, -22.2% (active); with SW-620 colon, 20.9%; with MCF7 breast it was 10.2%. Besides, the growth with HCT-116 colon was 10.6%; in the experiment with HCC-2998 colon, 16.5%; in the experiment with KM12 colon, 2.55% (active).
With `O=c1c2c(=NCCN3CCCC3)cc3c(=O)n(CCCN4CCOCC4)c(=O)c4ccc(c(O)n1CCCN1CCOCC1)c2c4-3`, the growth is 13.5% in the experiment on SR leukemia; 11.9% in the experiment with OVCAR-8 ovarian; -10.9% (active) with OVCAR-5 ovarian; -49.1% (active) in the experiment on OVCAR-4 ovarian; 2.41% (active) in the experiment with IGROV1 ovarian; -8.68% (active) in the experiment on OVCAR-3 ovarian. The growth in the experiment with HS 578T breast is -13.9% (active); with NCI/ADR-RES ovarian, -2.98% (active); in the experiment with BT-549 breast, -34.9% (active); with MDA-MB-435 melanoma, -87.9% (active); in the experiment on SW-620 colon it was -15.5% (active); with MCF7 breast it was -17.7% (active). Besides, the growth with HCC-2998 colon is -45.8% (active).
With `COc1ccc(NS(=O)(=O)c2ccc(-c3cnc(C4CC4)o3)cc2)cc1`, the growth in the experiment with SR leukemia is 40.8%; in the experiment on RPMI-8226 leukemia, 74.9%; with OVCAR-8 ovarian, 81.5%; in the experiment on OVCAR-4 ovarian it was 60.8%; in the experiment on IGROV1 ovarian, 62.8%; in the experiment with OVCAR-3 ovarian it was 27.4%. In addition, the growth in the experiment on HS 578T breast was 42.4%; in the experiment on NCI/ADR-RES ovarian it was 30.3%; with BT-549 breast it was 58.6%; in the experiment with MDA-MB-435 melanoma it was 1.55% (active); in the experiment with SW-620 colon, 20.1%; in the experiment with MCF7 breast it was 29.4%. The growth is 38.8% with HCT-116 colon, 85.9% in the experiment on HCC-2998 colon and 40.2% in the experiment with KM12 colon.
For the compound `Cc1nc(NC(=O)COc2cccc(/C=C3\COc4ccccc4C3=O)c2)sc1C`, the growth is -69.5% (active) in the experiment with SR leukemia; -74.2% (active) in the experiment with RPMI-8226 leukemia; 7.04% (active) in the experiment with OVCAR-8 ovarian; 55.1% in the experiment with OVCAR-4 ovarian; 92.2% in the experiment with SK-OV-3 ovarian; -83.3% (active) with OVCAR-3 ovarian. In addition, the growth with HS 578T breast was -33.7% (active); in the experiment with T-47D breast, 53.2%; in the experiment with BT-549 breast, -68.5% (active); with MDA-MB-435 melanoma, -44.5% (active); in the experiment with SW-620 colon, -100% (active); with MCF7 breast it was -58.7% (active). Also, in the experiment on KM12 colon, the growth is -92.4% (active).
For `CCCOC(=O)c1ccc2c(c1)[N+](=O)C(C(=O)c1ccccc1)=C(C(F)(F)F)[N+]2=O`, the growth with SR leukemia was -41.4% (active); in the experiment on OVCAR-8 ovarian, -86% (active); in the experiment on OVCAR-5 ovarian, -87.7% (active); in the experiment with OVCAR-4 ovarian, -73.1% (active); in the experiment with SK-OV-3 ovarian it was -99.9% (active); in the experiment with IGROV1 ovarian it was -74.4% (active). Also, the growth in the experiment with OVCAR-3 ovarian was -95.3% (active); in the experiment on HS 578T breast, -52% (active); with NCI/ADR-RES ovarian it was -43.1% (active); with T-47D breast, -83.2% (active); in the experiment on BT-549 breast, -83.9% (active); with MDA-MB-435 melanoma, -89.5% (active). Besides, the growth was -82.5% (active) in the experiment with SW-620 colon; -69.7% (active) in the experiment on MCF7 breast; -73% (active) in the experiment on HCT-116 colon; -87.6% (active) in the experiment on HCC-2998 colon; -81.6% (active) in the experiment with KM12 colon.
With `Cc1ccccc1-n1nnc(C(=O)Nc2ccc(-c3ccccc3)cn2)c1C`, the growth was 16% [50 µM] in the experiment on SR leukemia; 41.2% [50 µM] in the experiment on OVCAR-8 ovarian; 87.1% [50 µM] in the experiment on OVCAR-5 ovarian; 11.5% [50 µM] in the experiment on OVCAR-4 ovarian; 71% [50 µM] in the experiment with IGROV1 ovarian; 68.8% [50 µM] in the experiment with OVCAR-3 ovarian. In addition, the growth is 90% [50 µM] with HS 578T breast; 33.3% [50 µM] in the experiment on NCI/ADR-RES ovarian; 50.7% [50 µM] in the experiment on BT-549 breast; 23.8% [50 µM] in the experiment on MDA-MB-435 melanoma; 69.3% [50 µM] in the experiment with SW-620 colon; 24.3% [50 µM] with MCF7 breast. Further, the growth is 31.3% [50 µM] in the experiment with HCT-116 colon, 73.9% [50 µM] in the experiment on HCC-2998 colon and 53% [50 µM] in the experiment with KM12 colon.
Consider `FCOC(C(F)(F)F)C(F)(F)F`, for which the growth with SR leukemia was 86.2%; in the experiment on OVCAR-8 ovarian, 107%; with OVCAR-5 ovarian it was 103%; with OVCAR-4 ovarian it was 121%; in the experiment with SK-OV-3 ovarian, 98%; with IGROV1 ovarian, 111%. In addition, the growth in the experiment on OVCAR-3 ovarian was 107%; in the experiment on HS 578T breast, 107%; in the experiment with NCI/ADR-RES ovarian it was 106%; with T-47D breast, 97.9%; with BT-549 breast, 103%; in the experiment on MDA-MB-435 melanoma it was 103%. The growth with SW-620 colon is 101%; in the experiment on MCF7 breast it was 101%; with HCT-116 colon, 103%; with HCC-2998 colon, 104%; with KM12 colon, 103%.
As to `Nc1cccc2c(=S)c3ccccc3[nH]c12`, the growth is 111% in the experiment on SR leukemia; 93.7% with OVCAR-8 ovarian; 92.9% in the experiment with OVCAR-5 ovarian; 83% in the experiment on OVCAR-4 ovarian; 86.9% with IGROV1 ovarian; 91% in the experiment on OVCAR-3 ovarian. Moreover, the growth in the experiment on HS 578T breast was 94.3%; in the experiment with NCI/ADR-RES ovarian it was 101%; in the experiment on BT-549 breast, 102%; with MDA-MB-435 melanoma it was 106%; in the experiment on SW-620 colon, 92.6%; with MCF7 breast, 85.6%. Further, the growth is 93.4% in the experiment on HCT-116 colon, 106% in the experiment on HCC-2998 colon and 102% in the experiment with KM12 colon.
For the compound `O=c1[nH]c(=O)n(Cc2ccc(F)cc2)cc1F`, the growth in the experiment with SR leukemia is 93.5% [50 µM]; with OVCAR-8 ovarian, 94.2% [50 µM]; in the experiment on OVCAR-5 ovarian, 104% [50 µM]; in the experiment with OVCAR-4 ovarian it was 108% [50 µM]; with IGROV1 ovarian it was 108% [50 µM]; in the experiment with OVCAR-3 ovarian, 116% [50 µM]. Moreover, the growth with HS 578T breast was 104% [50 µM]; with NCI/ADR-RES ovarian it was 113% [50 µM]; with BT-549 breast, 102% [50 µM]; in the experiment with MDA-MB-435 melanoma, 104% [50 µM]; in the experiment with SW-620 colon it was 105% [50 µM]; with MCF7 breast, 96.3% [50 µM]. Besides, the growth with HCT-116 colon is 112% [50 µM]; in the experiment with HCC-2998 colon, 112% [50 µM]; with KM12 colon, 106% [50 µM].
